Source: PubChem BioAssay AID652264 (National Center for Advancing Translational Sciences (NCATS), 2013)
Activity calls are given as the source filed them.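 How the source made its calls: active means compounds blocking cell cycle progression with a potency of 5000 nM or lower; inconclusive means potency above 5000 nM but under 10000 nM; inactive means the rest.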

Assay: qHTS for Inhibitors of Ubiquitin-specific Protease USP2a Using CHOP2 as the Reporter: Cell Cycle
Conditions: HCT116 cell cycle arrest, propidium iodide DNA content, 16 h
Excerpt: Homeostasis of cellular proteins is maintained through a combination of synthesis and degradation. The pathway that accounts for the majority of protein degradation is the ubiquitin-proteasomal pathway. Ubiquitin (Ub) is highly conserved in all cells and the generation of a multi-Ub chain typically targets proteins for degradation by the proteasome. However, ubiquitination is highly reversible and dynamic. Deubiquitination, the reverse process, is catalyzed through the action of enzymes referred to as isopeptidases or deubiquitinating enzymes (DUBs). This group of enzymes is collectively responsible for maintaining adequate pools of free ubiquitin and regulating the ubiquitination status of cellular proteins. The class of DUBs referred to as the ubiquitin-specific proteases (USP) family functions endoproteolytically to cleave Ub chains from a wide range of protein substrates. […] Cells in G2 have twice the fluorescence as cells in G1, and the Acumen allows the cells to be binned by their individual fluorescence properties. Therefore, in the presence of an active USP2 inhibitor the fluorescence of a cell would be lower since it would not progress from G1 to S and then G2. […]
HCT116 cells at 600 cells/well were plated in 96-well plates and allowed to adhere overnight (37C, […]). […] Intensity of the DNA stain per cell was quantified using the Acumen plate reader. […]

Row | Structure (SMILES) | Potency
1 | Cc1ccc(S(=O)(=O)Nc2cc(C(F)(F)F)ccc2C(=O)Nc2nc(-c3ccccc3)cs2)cc1 | 2000 nM (active)
